Data on three compounds can be found in PubChem BioAssay (NCATS).

A number with no mark means an inactive call. Results filed as inconclusive are left out. The source made the active and inactive calls. Unless noted, calls follow the shape of the dose curve; as a rule, active = well fitted curve in the direction sought with a large enough effect; inconclusive = small, poorly fitted or top-dose-only effect, or another doubt; inactive = no such curve, though single readings can be large; an effect the other way counts as inactive or inconclusive.

A short description of experiment [1]: Validation of Assay for Modulators of Lamin A Splicing (AID 1459; active = well fitted curve in the direction sought with a large enough effect in the signal ratio; the % refers to the signal ratio;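 also: cells exposed to compound for two days before reading; 0% is about no effect; ratio rise marks activators and ratio drop marks inhibitors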). The essentials: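 HeLa S3 lamin A-EGFP/DsRed2 stable clone, 600 cells/well, Opti-MEM 2% FBS; compounds by pin tool; 48 hrs, 37 °C/5% CO2; Acumen 488 nm scan, objects 10-100 um; GFP/RFP intensity ratio.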
The target of experiment [2] is DNA repair nuclease/redox regulator APEX1 (Homo sapiens) (UniProt P27695). In words: qHTS Validation Assay for Inhibitors of the Human Apurinic/apyrimidinic Endonuclease 1 (APE1) (AID 1705;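 also: TAMRA fluorescence gain over two minutes as APE1 cuts a quenched THF abasic duplex; series mostly up to about 57 µM; % is scaled to controls: 0 for no effect and ±100 for the full control effect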). The essentials: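 qHTS, 1536-well. APE1 + cpd 15 min RT → 50 nM TAMRA/BHQ-2 THF-abasic dsDNA substrate → kinetic fluorescence, 3 reads/60 s; delta(read3−read1) = reaction progress. No-enzyme buffer = negative control.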
(Quantitative high-throughput screening tests each substance at several concentrations.)

Experiment [3] in a line: Counterscreen for APE1 Inhibitors: Fluorescent Dye Displacement Validation Assay (AID 1707).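 Also: plate controls were ThO with dsDNA and no compound for no effect and ThO without dsDNA for full effect.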 The essentials:
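Counterscreen flags promiscuous DNA binders: compounds displacing ThO from duplex DNA (abasic THF site, 50 nM) reduce 540 nm emission (480 nm excitation). ThO 250 nM final; Tris-HCl pH 7.5 with NaCl, MgCl2 and Tween-20.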

In experiment [4] the target is Endonuclease 4 (Escherichia coli (strain K12)) (UniProt P0A6C1). Nature of the experiment: Counterscreen for APE1 Inhibitors: qHTS Validation Assay for Inhibitors of Endonuclease IV (AID 1708). Also: % is scaled to controls: 0 for no effect and ±100 for the full control effect. An outline of the steps: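 Incision of a double-stranded 50 nM TAMRA/BHQ-2 abasic substrate was followed kinetically (525/598 nm, reads every 60 s) after 15 min enzyme–compound preincubation with 2 nM EndoIV in pH 7.5 Tris buffer with MgCl2, DTT and Tween-20; concentration-response format.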
For orientation: Counterscreens check selectivity or assay interference.

Experiment [5] is described as follows: qHTS for differential inhibitors of proliferation of Plasmodium falciparum line GB4 (AID 1816).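 Also: parasite growth measured after 72 h incubation; 0% = vehicle DMSO and -100% = reference inhibitor.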 The note with it: Potency: Plasmodium falciparum GB4 proliferation inhibition.
Experiment [6] can be described thus: qHTS for differential inhibitors of proliferation of Plasmodium falciparum line D10 (AID 1877).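 Also: parasites grown with compound for 72 h before DNA staining; plate controls were vehicle wells for no effect and reference inhibitor wells for full effect.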
Experiment [7] in a line: qHTS Assay for Modulators of Human Peripheral Myelin Protein 22 (PMP22) Expression/Activity (AID 1967; active = well fitted curve in the direction sought with a large enough effect in the signal ratio; the % refers to the signal ratio;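 also: 0% = untreated cells and 100% end not stated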). An outline of the steps: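 Luminescence ratio of Pmp22 promoter-driven green luciferase to EF-alpha-driven red luciferase, in engineered mouse MSC80 Schwann cells, served as read-out. Compounds were incubated 24h; untreated cells defined 0% Activity; curves were classified by r2, magnitude and activity.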

Experiment [8] concerns the target ATP-dependent DNA helicase Q1 (Homo sapiens) (UniProt P46063). Nature of the experiment: qHTS Validation Assay for Inhibitors of RecQ-Like Dna Helicase 1 (RECQ1) (AID 2353).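 Also: plate controls were DMSO vehicle for no effect and enzyme-free control for full effect.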 An outline of the steps: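 RECQ1T1 50 nM; forked duplex (20 bp + 30-nt ss tails) 200 nM, ATP 2 mM final; pH 8.0, 2 mM MgCl2, 2.5 ug/ml poly(dI-dC); 15 min compound preincubation; discontinuous kinetic read over 2 h at RT.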

A short description of experiment [9]: Validation screen for small molecules that induce DNA re-replication in MCF 10A normal breast cells (AID 463097). Also: 0% is about no effect; nearly all actives have a fitted effect of over 60% in size. An outline of the steps:
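Image-based qHTS: normal breast cells are incubated with compound for 48 hr, stained with Hoechst, and scanned for total nuclear fluorescence. Compounds raising the fraction of nuclei with elevated DNA content count as re-replication inducers.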

Experiment [10] in a line: Quantitative high throughput screen for delayed death inhibitors of the malarial parasite plastid, 96 hour incubation (AID 488745). Also: nearly all actives have a fitted effect of over 70% in size. Also: potency is read from the fitted curve at half-maximal effect. An outline of the steps:
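Readout is firefly luciferase luminescence from an integrated reporter in P. falciparum; lower signal marks inhibited growth. Cultures at 2% hematocrit and 0.1% parasitemia were treated with compound across two generations (96 h, 37 C, 5% CO2).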

A short description of experiment [11]: Quantitative high throughput screen for delayed death inhibitors of the malarial parasite plastid, 48 hour incubation (AID 488752). Also: nearly all actives have a fitted effect of over 65% in size. Also: potency is read from the fitted curve at half-maximal effect. The essentials:
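First, compound was pinned into RPMI 1640 medium containing 0.5% Albumax. Next, reporter-parasite-infected erythrocytes were added to 2% hematocrit and 0.1% parasitemia. After 48 h at 37 C under 5% CO2, luciferase detection reagent was added and luminescence read.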

Experiment [12] addresses M-phase phosphoprotein 8 (Homo sapiens) (UniProt Q99549). In words: qHTS Validation Assay for Inhibitors for MPP8 Chromodomain Interactions with Methylated Histone Tails (AID 488949).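 Also: 50 nM MPP8 with 50 nM peptide preformed then compounds added for 30 min; AlphaScreen signal from MPP8 chromodomain bound to biotinylated H3K9me3 peptide; top concentration of the series differs between compounds; % is scaled to controls: 0 for no effect and ±100 for the full control effect; nearly all actives have a fitted effect of over 55% in size.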 An outline of the steps:
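50 nM MPP8 + 50 nM b-H3K9me3 peptide, PBS pH 7.4/0.01% Tween-20, 30 min RT; + cpd 30 min RT; + AlphaScreen donor/Ni-chelate acceptor beads 10 ug/mL final, 30 min dark; luminescence read.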

The target of experiment [13] is Thyrotropin-releasing hormone receptor (Homo sapiens) (UniProt P34981). In words: qHTS for Small Molecule Agonists and Allosteric Enhancers of Human TRH Receptor: Validation Screen for Agonists (AID 493127;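 active = calcium activation more than 3 SD above the typical response in the agonist read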;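 also: intracellular calcium rise by fluo-8 fluorescence before TRH EC20 addition; 0% is about no effect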). The note with it: TRH receptor agonist cell assay; at 2 µM; stronger effect = higher value. The essentials:
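Compounds are added by online pintool to dye-loaded TRHR cells while fluorescence is recorded every second. A rise in calcium signal during the agonist read marks activation; a later 10 nM TRH addition (EC20) serves the separate enhancer mode.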

In experiment [14] the target is Galactokinase (Homo sapiens) (UniProt P51570). In words: qHTS Validation Assay for Inhibitors of Human Galactokinase (GALK) (AID 493189). Also: 0% is about no effect. An outline of the steps:
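5 nM GALK / 100 uM galactose / 35 uM ATP, 20 mM HEPES pH8.0, 5 mM MgCl2, 60 mM NaCl, 1 mM DTT, 0.01% BSA (final). RT 1 h; Kinase-Glo Plus luminescence.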

Experiment [15] can be described thus: Validation screen for small molecules that induce DNA re-replication in SW480 colon adenocarcinoma cells (AID 504364). Also: 0% is about no effect. An outline of the steps:
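Image-based qHTS: compounds were incubated with SW480 cells for 48 hr, nuclei stained with Hoechst, and per-nucleus fluorescence intensity scanned to flag cells with excess DNA content.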

Experiment [16] in a line: qHTS for differential inhibitors of proliferation of Plasmodium falciparum line 3D7 (AID 1876). Also: potency is read from the fitted curve at half-maximal effect.
Experiment [17] in a line: qHTS for differential inhibitors of proliferation of Plasmodium falciparum line Dd2 (AID 1882). Also: potency is read from the fitted curve at half-maximal effect; nearly all actives have a fitted effect of over 65% in size. The note with it: Potency: Plasmodium falciparum Dd2 proliferation inhibition. The essentials:
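SYBR Green DNA fluorescence (ex 485, em 535 nm) after overnight lysis quantifies parasite growth; compound exposure lasted 72 h at 37 C on infected red cells at 2.5% hematocrit, 0.3% parasitemia (final). Artemisinin 0.29 uM and vehicle wells define normalization.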

The nature of experiment [18]: qHTS for differential inhibitors of proliferation of Plasmodium falciparum line W2 (AID 1883).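 Also: potency is read from the fitted curve at half-maximal effect; parasites grown with compound for 72 h before lysis and staining.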 The note with it: Potency: Plasmodium falciparum W2 proliferation inhibition.
Experiment [19] addresses Ferritin light chain (Equus caballus) (UniProt P02791). Nature of the experiment: qHTS Validation Assay for Identification of Novel General Anesthetics (AID 2323). Also: series mostly up to about 77 µM; % is scaled to controls: 0 for no effect and ±100 for the full control effect. An outline of the steps:
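Fluorescence at 535 nm (excitation 380 nm) reported loss of 1-AMA binding to horse-spleen apoferritin (10 uM) in PBS with 50% saturated 1-aminoanthracene, after 10 min room-temperature incubation with compound; values from Hill fits of normalized response.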

Experiment [20] addresses Transient receptor potential cation channel subfamily V member 1 (Homo sapiens) (UniProt Q8NER1). Nature of the experiment: HTS Assay for Compounds that Act as Enhancers of the Vanilloid Receptor 1 (AID 488979). Also: 0% is about no effect. An outline of the steps:
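Calcium influx kinetics via Fluo-8 (480/520 nm) in TRPV1-expressing cells, 2000/well cultured overnight at 35.5C. Compound-alone read 3 min (agonist phase), followed by EC20 capsaicin challenge for 2 min (enhancer phase).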

Experiment [21] is described as follows: qHTS for differential inhibitors of proliferation of Plasmodium falciparum line 7G8 (AID 1815).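 Also: potency is read from the fitted curve at half-maximal effect; parasite growth measured after three days of incubation.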
A short description of experiment [22]: qHTS for differential inhibitors of proliferation of Plasmodium falciparum line HB3 (AID 1886).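 Also: potency is read from the fitted curve at half-maximal effect; parasites grown with compound for 72 h before SYBR Green readout.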 The note with it: Potency: Plasmodium falciparum HB3 proliferation inhibition.
The target in experiment [23] is Voltage-gated inwardly rectifying potassium channel KCNH2 (Homo sapiens) (UniProt Q12809). In words: qHTS Assay for Small Molecule Inhibitors of the Human hERG Channel Activity (AID 588834).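 Also: top concentration of the series differs between compounds; % is scaled to controls: 0 for no effect and ±100 for the full control effect; lower thallium flux fluorescence means stronger hERG block; nearly all actives have a fitted effect of over 50% in size.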 The essentials:
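Step 1: BacMam hERG transduction of U2OS, 4 hrs RT. Step 2: overnight 37 °C, plate 2000 cells/well, 4 hr. Step 3: FluxOR load, compound 10 min, stimulate, read fluorescence.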

Chain of Galactokinase (Homo sapiens) (P51570 whole entry, looked up): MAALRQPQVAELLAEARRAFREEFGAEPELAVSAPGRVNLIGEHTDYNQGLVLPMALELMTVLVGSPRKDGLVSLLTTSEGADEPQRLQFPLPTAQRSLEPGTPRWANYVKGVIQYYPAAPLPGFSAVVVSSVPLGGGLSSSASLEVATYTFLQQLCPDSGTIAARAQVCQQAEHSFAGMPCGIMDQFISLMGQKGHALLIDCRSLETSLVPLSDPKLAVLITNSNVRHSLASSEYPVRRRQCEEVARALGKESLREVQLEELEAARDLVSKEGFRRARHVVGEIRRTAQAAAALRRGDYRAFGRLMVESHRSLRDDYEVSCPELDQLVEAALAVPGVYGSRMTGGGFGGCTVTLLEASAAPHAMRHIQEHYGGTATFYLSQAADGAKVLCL
Chain of M-phase phosphoprotein 8 (Homo sapiens) (Q99549 whole entry, looked up): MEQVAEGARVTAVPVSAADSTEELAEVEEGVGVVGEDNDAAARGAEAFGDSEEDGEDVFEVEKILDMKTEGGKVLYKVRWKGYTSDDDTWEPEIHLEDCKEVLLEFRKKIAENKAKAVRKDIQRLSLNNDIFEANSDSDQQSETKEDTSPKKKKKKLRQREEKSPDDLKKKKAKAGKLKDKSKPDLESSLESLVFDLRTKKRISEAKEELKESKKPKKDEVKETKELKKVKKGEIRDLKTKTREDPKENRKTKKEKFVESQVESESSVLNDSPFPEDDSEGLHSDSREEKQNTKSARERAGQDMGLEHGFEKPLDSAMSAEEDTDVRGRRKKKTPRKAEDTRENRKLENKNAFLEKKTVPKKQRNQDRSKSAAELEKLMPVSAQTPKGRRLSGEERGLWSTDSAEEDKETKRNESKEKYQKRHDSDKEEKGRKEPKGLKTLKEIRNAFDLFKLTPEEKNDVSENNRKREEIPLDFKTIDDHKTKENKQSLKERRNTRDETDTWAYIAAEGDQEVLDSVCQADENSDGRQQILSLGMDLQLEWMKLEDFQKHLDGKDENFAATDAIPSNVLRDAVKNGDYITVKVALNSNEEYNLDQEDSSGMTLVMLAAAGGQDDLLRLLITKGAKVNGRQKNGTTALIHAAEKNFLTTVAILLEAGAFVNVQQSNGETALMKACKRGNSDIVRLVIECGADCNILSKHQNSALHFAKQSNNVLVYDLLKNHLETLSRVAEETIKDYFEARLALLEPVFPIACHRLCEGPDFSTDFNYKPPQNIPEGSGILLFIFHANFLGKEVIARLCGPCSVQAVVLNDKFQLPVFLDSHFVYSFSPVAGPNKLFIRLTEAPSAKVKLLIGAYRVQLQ
Chain of DNA repair nuclease/redox regulator APEX1 (Homo sapiens) (P27695 whole entry, looked up): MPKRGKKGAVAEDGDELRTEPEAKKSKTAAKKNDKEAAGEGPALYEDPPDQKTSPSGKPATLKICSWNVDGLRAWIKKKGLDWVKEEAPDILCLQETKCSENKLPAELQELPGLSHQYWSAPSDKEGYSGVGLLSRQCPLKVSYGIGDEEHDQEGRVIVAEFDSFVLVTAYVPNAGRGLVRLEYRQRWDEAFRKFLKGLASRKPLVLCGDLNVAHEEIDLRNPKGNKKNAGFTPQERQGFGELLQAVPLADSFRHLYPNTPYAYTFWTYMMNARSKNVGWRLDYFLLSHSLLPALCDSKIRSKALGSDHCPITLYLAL
Chain of ATP-dependent DNA helicase Q1 (Homo sapiens) (P46063 whole entry, looked up): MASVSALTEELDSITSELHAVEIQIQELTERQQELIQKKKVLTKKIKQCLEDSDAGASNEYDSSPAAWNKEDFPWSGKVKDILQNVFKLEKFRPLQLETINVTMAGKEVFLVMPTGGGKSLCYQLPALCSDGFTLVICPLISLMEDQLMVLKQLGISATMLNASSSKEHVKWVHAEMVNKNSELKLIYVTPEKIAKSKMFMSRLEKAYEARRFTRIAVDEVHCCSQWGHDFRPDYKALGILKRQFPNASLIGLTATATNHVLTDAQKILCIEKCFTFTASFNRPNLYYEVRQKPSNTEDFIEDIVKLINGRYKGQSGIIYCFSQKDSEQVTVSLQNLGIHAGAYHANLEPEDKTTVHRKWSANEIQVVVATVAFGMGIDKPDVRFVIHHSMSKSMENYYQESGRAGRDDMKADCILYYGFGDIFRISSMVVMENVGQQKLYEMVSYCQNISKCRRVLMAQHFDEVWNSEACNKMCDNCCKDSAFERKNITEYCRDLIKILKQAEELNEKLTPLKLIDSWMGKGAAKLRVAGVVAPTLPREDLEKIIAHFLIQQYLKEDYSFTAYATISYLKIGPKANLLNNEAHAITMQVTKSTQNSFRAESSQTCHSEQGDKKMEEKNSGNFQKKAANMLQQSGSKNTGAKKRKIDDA
Chain of Thyrotropin-releasing hormone receptor (Homo sapiens) (P34981 whole entry, looked up): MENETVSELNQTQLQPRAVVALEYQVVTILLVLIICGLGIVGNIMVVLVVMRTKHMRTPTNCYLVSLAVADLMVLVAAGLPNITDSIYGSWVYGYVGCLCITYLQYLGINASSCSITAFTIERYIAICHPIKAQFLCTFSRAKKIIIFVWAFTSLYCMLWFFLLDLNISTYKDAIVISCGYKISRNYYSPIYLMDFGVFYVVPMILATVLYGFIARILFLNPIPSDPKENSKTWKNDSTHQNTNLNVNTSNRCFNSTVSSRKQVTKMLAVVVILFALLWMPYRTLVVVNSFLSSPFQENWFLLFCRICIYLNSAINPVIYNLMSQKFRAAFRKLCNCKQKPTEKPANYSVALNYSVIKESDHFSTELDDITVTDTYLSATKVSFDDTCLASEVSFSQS
Chain of Ferritin light chain (Equus caballus) (P02791 2-175 limits assumed): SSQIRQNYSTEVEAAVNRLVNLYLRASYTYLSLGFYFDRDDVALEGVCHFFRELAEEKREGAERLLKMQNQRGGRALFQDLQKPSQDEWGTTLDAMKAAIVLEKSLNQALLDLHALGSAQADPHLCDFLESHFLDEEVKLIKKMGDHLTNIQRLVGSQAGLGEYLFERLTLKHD
Chain of Transient receptor potential cation channel subfamily V member 1 (Homo sapiens) (Q8NER1 whole entry, looked up): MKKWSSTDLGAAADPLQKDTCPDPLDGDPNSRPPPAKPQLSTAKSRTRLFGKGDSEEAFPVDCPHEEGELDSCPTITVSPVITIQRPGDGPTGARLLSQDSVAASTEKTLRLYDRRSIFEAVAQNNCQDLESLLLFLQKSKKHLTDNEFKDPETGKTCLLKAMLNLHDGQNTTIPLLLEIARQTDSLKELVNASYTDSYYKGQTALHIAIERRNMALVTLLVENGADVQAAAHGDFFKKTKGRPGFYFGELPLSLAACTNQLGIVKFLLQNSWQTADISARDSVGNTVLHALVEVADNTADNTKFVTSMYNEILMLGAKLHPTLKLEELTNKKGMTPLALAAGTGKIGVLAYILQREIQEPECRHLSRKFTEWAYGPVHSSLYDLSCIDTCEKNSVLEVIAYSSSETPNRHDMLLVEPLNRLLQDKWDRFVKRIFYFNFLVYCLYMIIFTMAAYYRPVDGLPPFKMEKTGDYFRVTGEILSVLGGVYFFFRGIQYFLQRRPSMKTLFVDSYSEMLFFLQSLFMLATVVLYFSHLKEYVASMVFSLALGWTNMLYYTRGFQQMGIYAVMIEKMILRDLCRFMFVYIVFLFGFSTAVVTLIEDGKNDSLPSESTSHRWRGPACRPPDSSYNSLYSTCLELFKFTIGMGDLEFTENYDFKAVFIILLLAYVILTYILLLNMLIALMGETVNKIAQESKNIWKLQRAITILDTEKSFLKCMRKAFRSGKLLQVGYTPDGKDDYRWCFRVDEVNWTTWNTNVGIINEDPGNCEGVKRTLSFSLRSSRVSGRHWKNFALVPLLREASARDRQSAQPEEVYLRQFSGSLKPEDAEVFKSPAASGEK
Chain of Voltage-gated inwardly rectifying potassium channel KCNH2 (Homo sapiens) (Q12809 whole entry, looked up): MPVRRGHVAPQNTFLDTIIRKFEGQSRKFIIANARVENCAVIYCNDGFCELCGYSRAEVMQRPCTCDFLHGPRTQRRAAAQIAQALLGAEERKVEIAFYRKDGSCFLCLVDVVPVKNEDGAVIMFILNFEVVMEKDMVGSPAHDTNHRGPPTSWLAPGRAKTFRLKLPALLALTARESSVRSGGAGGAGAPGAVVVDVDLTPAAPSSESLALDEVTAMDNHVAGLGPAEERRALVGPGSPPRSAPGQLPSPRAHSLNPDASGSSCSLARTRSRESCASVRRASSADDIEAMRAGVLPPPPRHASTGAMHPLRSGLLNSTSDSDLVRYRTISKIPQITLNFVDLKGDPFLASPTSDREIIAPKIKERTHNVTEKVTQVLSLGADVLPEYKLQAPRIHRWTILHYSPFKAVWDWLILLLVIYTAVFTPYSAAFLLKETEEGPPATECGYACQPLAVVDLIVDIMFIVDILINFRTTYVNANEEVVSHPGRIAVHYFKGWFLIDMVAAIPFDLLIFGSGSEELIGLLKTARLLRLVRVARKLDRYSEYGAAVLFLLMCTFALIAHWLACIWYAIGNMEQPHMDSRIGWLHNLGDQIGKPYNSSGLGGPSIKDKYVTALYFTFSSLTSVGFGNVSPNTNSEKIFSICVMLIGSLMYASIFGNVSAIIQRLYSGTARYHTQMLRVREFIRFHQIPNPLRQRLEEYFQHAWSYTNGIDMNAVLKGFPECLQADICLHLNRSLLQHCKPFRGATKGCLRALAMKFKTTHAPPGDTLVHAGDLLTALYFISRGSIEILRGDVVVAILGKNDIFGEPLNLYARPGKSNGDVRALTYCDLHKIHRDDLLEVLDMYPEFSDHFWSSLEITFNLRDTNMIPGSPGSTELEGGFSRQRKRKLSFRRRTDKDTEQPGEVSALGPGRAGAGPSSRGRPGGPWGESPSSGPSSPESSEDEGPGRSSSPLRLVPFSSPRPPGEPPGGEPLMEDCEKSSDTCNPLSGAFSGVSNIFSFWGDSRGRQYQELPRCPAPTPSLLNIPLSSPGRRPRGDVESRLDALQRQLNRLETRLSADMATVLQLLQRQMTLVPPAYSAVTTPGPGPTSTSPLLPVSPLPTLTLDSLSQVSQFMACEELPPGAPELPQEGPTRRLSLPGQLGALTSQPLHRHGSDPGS

Turning to `O=[N+]([O-])c1ccc(CSc2ncnc3c2ncn3[C@@H]2O[C@H](CO)[C@H](O)[C@H]2O)cc1`, the result in [1], in experiment [4], in experiment [7], in experiment [9], in experiment [14] and in experiment [15] was inactive. Further, the Potency entry in experiment [2], in experiment [3], in [5], in experiment [6], in experiment [8] and in experiment [10] was “inactive” in each case. Besides, the Potency entry in experiment [11] and in experiment [12] was “inactive” each time. Besides, the activation in experiment [13] is 0.688%.
In the case of `Nc1nc2c(nc(Br)n2C2O[C@H]3COP(=O)(O)O[C@@H]3C2O)c(=O)[nH]1` (some centres not stated), the compound was classed as inactive in [1], in [4], in experiment [19], in [9], in experiment [20] and in experiment [14]. The call in [15] was inactive. Also, the Potency result in [2], in [3], in experiment [8] and in [12] was “inactive” in each case. In addition, the Potency in [16] was 10 µM (active); in experiment [17], 7.94 µM (active); in [18], 6.31 µM (active); in [11] it was 10.4 µM (active). Further, the activation in experiment [13] is 0.812%.
For `CCCCC#Cc1nc(N)c2ncn([C@@H]3O[C@H](C(=O)NCC)[C@@H](O)[C@H]3O)c2n1`, the compound was classed as inactive in experiment [1], in [19], in [9], in experiment [14] and in [15]. The Potency result in [2], in [3], in experiment [8], in [12] and in experiment [23] was “inactive” in each case. In addition, the Potency was 7.94 µM (active) in experiment [21]; 8.91 µM (active) in [16]; 11.2 µM (active) in experiment [18]; 11.2 µM (active) in experiment [22]; 13.1 µM (active) in experiment [10]. For the same compound, the activation in [13] was -0.438%.
